Screening data (PubChem BioAssay)
Shown are actives, neighbours in structure and some others; about 3.6% of the full set was active somewhere.
Pf apPOL block = Pf-apPOL DNA polymerase inhibition; Recombinant Pf-apPOL, molecular beacon fluorescence, 1.5 h; inhibition, % at 10 µM; 0.25% of 210,000 active; AID 1794808
mHTT-CaM PPI inh = disrupts binding of mutant huntingtin to calmodulin. P42858. AlphaScreen His-mHTT/GST-CaM binding, luminescence. inhibition, % at 15 µM. 3.6% of 190,000 active. AID 1671202;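 also: 0% = both proteins with DMSO and 100% = one protein alone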
Numbers without * were called inactive; i = inactive; · = no result shown; ! = not confirmed by another sample. Rule as the data show it: active = inhibition above about 50%; inactive = the rest.

SMILES	Pf apPOL block	mHTT-CaM PPI inh
CC(=O)C1=C(O)C(=O)N(c2ccccn2)C1c1ccc([N+](=O)[O-])cc1 (stereo unspecified)	2.3	2.4
CC(Oc1ccc(Cl)cc1Cl)C(=O)NC1=NN(c2ccccc2)C(=O)C1 (stereo unspecified)	-5.8	68.0*
Cc1sc2nc(SCC(=O)NC3CCCCC3)nc(N)c2c1C	2.1	-3.6
CCC(=O)NC(c1ccc(N(C)C)cc1)c1ccc2cccnc2c1O (stereo unspecified)	2.7	99.5*
CCCCC(=O)Nc1ccc(I)cc1C	-29.5	-2.5
CCN1C(=O)C2C3C=CC(C3=C3C4CC5CC(C4)CC3C5)C2C1=O (stereo unspecified)	1.0	-3.3
S=c1[nH]nc(C2CCCCC2)n1/N=C\c1cccs1	·	i
COc1cccc(C(=O)NCCCc2ccc(N(C)C)cc2)c1OC	5.1	20.6
CCN(C1CCCCC1)S(=O)(=O)c1ccc(Cl)c(Cl)c1OC	0.8	-55.2
CN(C)Cc1c(O)ccc2c1OC(=Cc1c[nH]c3ccccc13)C2=O	-3.8	-2.4
COCCn1cc2c3c(cccc31)CN(C(=O)c1ccc(C)c(F)c1)CC2	-2.0	53.1*
O=C(O)c1cc(N2C(=O)/C(=C/c3ccc([N+](=O)[O-])cc3)C=C2c2ccccc2)ccc1O	-4.4	88.0*
COCCN1C(=O)Cc2ccccc2C1C(=O)NCc1ccccc1C (stereo unspecified)	-2.8	3.3
COc1ccc(-c2nc3n(n2)C(c2ccc(OC)cc2)C2=C(CCCC2=O)N3)cc1 (stereo unspecified)	-1.4	46.9
COc1cc(OC)cc(C(=O)Nc2c3c(nn2-c2cccc(C)c2C)CS(=O)C3)c1 (stereo unspecified)	-0.5	8.0
CN(CCc1ccccc1)c1cc2c(c3c1ccn3C)C1CCC2C1 (stereo unspecified)	-3.9	74.7*
O=C(Nc1ccc(Cl)c(Cl)c1)c1cc(S(=O)(=O)NCc2ccco2)ccc1F	-4.0	100.0*
C=CCn1c(SCC(=O)Nc2ccc(F)cc2)nnc1-c1cccc(OC)c1	-11.1	-2.4
COc1ccc(C(=O)N2CC(C(=O)N3CCCC3)C(c3ccc(OC)cc3)C2)cc1 (stereo unspecified)	1.2	6.4
CCn1c(C(=O)N2CCN(Cc3ccccc3)CC2)cc2sccc21	-6.6	57.2*
Cc1nc2scc(C)n2c(=O)c1NC(=O)c1ccccc1Br	-1.3	1.7
COc1ccc2[nH]cc(CCN3CC(C(=O)Nc4ccc5c(c4)CCC5)CC3=O)c2c1 (stereo unspecified)	-3.6	61.3*
Cc1ccc(-c2noc(C3CCN(CC(=O)Nc4ccccc4C(F)(F)F)CC3)n2)cc1	0.1	-9.4
CC1(C)C(C=C(Cl)Cl)C1C(=O)Nc1cccc([N+](=O)[O-])c1 (stereo unspecified)	1.1	72.4*!
COc1ccc(OCCCC(=O)Nc2ccc(C(C)=O)cc2)cc1	4.5	1.3
SMILES	Pf apPOL block	mHTT-CaM PPI inh
FC(F)Oc1ccccc1C1CC(c2ccc(I)cc2)Nc2ncnn21 (stereo unspecified)	-2.9	53.0*
COc1ccc(C2c3c(-c4ccccc4)n[nH]c3C(=O)N2c2ccccc2)cc1 (stereo unspecified)	5.5	59.0*
O=C(Nc1cc(Cl)cc(Cl)c1)c1cc(S(=O)(=O)NCc2ccco2)ccc1F	-6.1	11.0
c1ccc(-c2cccc(-c3ccccn3)n2)nc1	·	100.3*
N#C/C(=C\c1cccc(Br)c1)c1nc2ccccc2[nH]1	-2.4	2.9
O=C(Cn1nc([N+](=O)[O-])nc1Br)N1CCOCC1	·	-8.3
Cc1cccc2oc(-c3cc(N=Cc4cc([N+](=O)[O-])cc([N+](=O)[O-])c4O)ccc3O)nc12	1.4	28.0
CN1c2cc(C(=O)N3CCN(c4ccccc4Cl)CC3)ccc2C(=O)N2CCCCC21 (stereo unspecified)	2.6	2.3
Fc1cccc2c1NC(c1ccc(Br)cc1)C1CC=CC21 (stereo unspecified)	3.8	40.0
COc1ccc(OC)c(Nc2nc3nonc3nc2Nc2ccc(F)cc2)c1	4.9	14.0
O=[N+]([O-])c1cccc(C2Nc3c(Cl)cccc3C3C=CCC32)c1 (stereo unspecified)	-0.9	75.1*!
CCN1C(=O)C(C)(C(=O)NCc2ccc(OC)cc2)Oc2cccnc21 (stereo unspecified)	-2.0	-9.8
CC1(C)C(C=C(Cl)Cl)C1C(=O)Nc1sc2c(c1C(N)=O)CCCC2 (stereo unspecified)	0.6	100.0*
CC(C)CCn1c(=O)oc2ccccc21	-2.7	-23.9
COC(=O)c1c2c(nc3ccc(F)cc13)CCN(C(=O)c1ccc(OC)cc1)C2	0.2	20.5
O=C(c1cccc(F)c1)N1CCCC2(CC(c3ccccc3)=CO2)C1 (stereo unspecified)	-3.5	100.0*
COCCN=C1Nc2ccccc2CNC12CCN(C(=O)Cc1cccc(C)c1)C2 (stereo unspecified)	-3.4	19.6
CCN(CC)CCn1c(-c2ccccc2)csc1=Nc1ccccc1	3.9	18.0
NC(=O)c1c(Nc2ccc3c(c2)OCO3)sc(C(=O)c2ccc(Cl)cc2)c1N	-4.5	56.0*
Cc1ccc(-c2cc(C(F)(F)F)n3ncc(C(=O)N4CCCC4)c3n2)cc1	1.3	-5.0
CN1OCC(S(=O)(=O)NCc2ccc(F)cc2)C1c1ccccc1Cl (stereo unspecified)	0.7	-9.4
CSc1ncccc1C(=O)Nc1ccc2c(c1)C(=O)N1CCCCC1CCO2 (stereo unspecified)	0.5	20.9
O=[N+]([O-])c1ccc(Cl)c(S(=O)(=O)Nc2ccc3oc4c(c3c2)CCCC4)c1	21.5	68.0*
Cc1ccc([C@H]2C[C@H](O)[C@@H](n3cc(COC(=O)c4ccccc4)nn3)CN2Cc2cccs2)cc1	-0.4	99.7*
CCCn1cc2c3c(cccc31)CN(C(=O)Nc1ccc(F)cc1)CC2	-2.7	4.7
SMILES	Pf apPOL block	mHTT-CaM PPI inh
Cc1ccsc1CCNS(=O)(=O)c1ccc2[nH]c3c(c2c1)CCCC3	-0.8	61.5*
COc1ccccc1C(=O)Nc1ccc2nc(N3CCN(C)CC3)cc(C)c2c1	-7.3	0.0
O=C(Nc1nnc(C2CC(=O)N(c3ccc(F)cc3)C2)o1)c1ccccc1F (stereo unspecified)	0.8	60.7*
COc1ccc(CCC(C)Nc2ccc(OC)cc2OC)cc1 (stereo unspecified)	0.0	85.1*
Cc1ccsc1C(=O)N1CCC(c2nc(C3CC3)n[nH]2)CC1	3.4	-7.7
Oc1ccccc1-c1cc(-c2cccc(Br)c2)n[nH]1	-10.3	96.1*
COc1ccc(NC(=O)C2CC(=O)N(CCc3c[nH]c4ccc(OC)cc34)C2)cc1 (stereo unspecified)	9.8	35.6
COC(=O)c1cc2ccccc2oc1=O	-0.7	-1.9
O=C(OCc1cn([C@H]2C[C@H](c3ccc(Cl)cc3)N(Cc3cccs3)C[C@@H]2O)nn1)c1ccccc1	-1.7	33.5
N#Cc1cnc2ccc(F)cc2c1N1CCC(C(=O)NCc2ccccc2)CC1	1.2	-8.5
O=C(NCCO)c1cccc2c1-c1ccc(I)cc1C2	-0.9	-0.6
CSc1ccc(C2Nc3cccc4cccc(c34)N2)cc1	·	69.3*
CCC(=O)NCCc1csc(C2CCCN(C(=O)c3ccc(OC)cc3)C2)n1 (stereo unspecified)	-0.4	0.7
COc1cc(C(c2c(C)[nH][nH]c2=O)c2c(C)[nH][nH]c2=O)ccc1O	0.3	6.0
